Results published in PubChem BioAssay (Tox21).
Calls of active or inactive are those of the source. Entries that show only a call come without a potency. Calls follow the shape of the dose curve; as a rule, active = well fitted curve in the direction sought with a large enough effect in the repeat runs; inconclusive = weak or mixed curves; inactive = flat fitted curve, though single readings scatter.

assay: qHTS assay to test for compound auto fluorescence at 535 nm (green) in HEK293 cell free culture (AID 720682); details: cell-free medium, green autofluorescence 485/535 nm; series mostly up to 91.3 µM
Text: U.S. Tox21 Program National Center for Advancing Translational Sciences [NCATS] NIH Chemical Genomics Center [NCGC] U.S. Environmental Protection Agency [EPA] National Institutes of Environmental Health Sciences [NIEHS] National Toxicology Program [NTP] U.S. Food and Drug Administration [FDA] Tox21 Assay Overview: Compound auto fluorescence often interferes with screening of the compound library against various biological targets and signaling pathways. Some of these compounds may have fluorophoric properties. Such properties may interfere with the assay outputs resulting in false positives and/or negatives. To decrease such complications and ensure the compound activities are relevant in terms of biological response, the Tox21 10K compound library was screened for auto fluorescence. From the fluorophores used as reporter signals in our screening assays, the auto fluorescence equivalencies of compounds against three fluorophores have been evaluated: Triamterene, Fluorescein and Rose Bengal sodium for blue, green and red fluorescence, respectively. The fluorescence intensities were measured using Excitation/Emission wavelengths at 405/460nm, 485/535nm and 540/590nm for blue, green and red labels, respectively. This assay includes the green fluorescence data.
Tox21 Assay Protocol Summary: 5 uL of culture medium (DMEM containing 10% FBS) per well was dispensed into black wall/clear bottom 1536-well plates using a Multidrop Combi Dispenser (ThermoFisher Scientific, Waltham, MA). After 23 nL compound or DMSO vehicle was transferred into assay plate by a pintool work station (Kalypsys, San Diego, CA), fluorescence intensities in the assay plates were measured by an Envision (PerkinElmer, Shelton, CT) plate reader using three labels for measuring blue, green and red fluorescence at […] 460, 535 and 590nm respectively.

| Compound | Potency |
| --- | --- |
| Cc1c(C(N)=O)cc([N+](=O)[O-])cc1[N+](=O)[O-] | inactive |
| O=[N+]([O-])c1ccc2c(c1)Cc1ccccc1-2 | inactive |
| O=CCCCC=O | inactive |
| c1ccc2c(c1)Oc1ccccc1S2 | inactive |
| CCCCCCCCCCCO | inactive |
| CCOC(=O)C(C#N)=C(c1ccccc1)c1ccccc1 | inactive |
| c1ccc(Nc2ccccc2)cc1 | inactive |
| c1cc(-c2ccncc2)ccn1 | inactive |
| CCCCOCCOCCOCCO | inactive |
| CC(=O)O[C@]1(C(C)=O)CC[C@H]2[C@@H]3C=C(Cl)C4=CC(=O)[C@@H]5C[C@@H]5[C@]4(C)[C@H]3CC[C@@]21C | inactive |
| Cc1[nH]c(=O)c(C#N)cc1-c1ccncc1 | inactive |
| C#C[C@]1(O)CC[C@H]2[C@@H]3CCc4cc(OC)ccc4[C@H]3CC[C@@]21C | inactive |
| O=C(O)c1ccccc1Nc1cccc(C(F)(F)F)c1 | inactive |
| Cn1cnc([N+](=O)[O-])c1Sc1ncnc2nc[nH]c12 | inactive |
| C#C[C@]1(O)CC[C@H]2[C@@H]3CCC4=Cc5oncc5C[C@]4(C)[C@H]3CC[C@@]21C | inactive |
| Nc1ccc(Nc2ccccc2)cc1 | inactive |
| c1ccc2c(c1)c1cccc3ccc4cccc2c4c31 | inactive |
| CCC(C)c1ccccc1O (stereo not given) | inactive |
| Nc1ccccc1N | inactive |
| CC(C)=CCCC(C)CCO (stereo not given) | inactive |

| Compound | Potency |
| --- | --- |
| C=C(C)C1CC=C(C)CC1 (stereo not given) | inactive |
| O=C(c1ccccc1)c1ccccc1O | inactive |
| COC(=O)c1ccccc1 | inactive |
| c1ccc2cc(Nc3ccc(Nc4ccc5ccccc5c4)cc3)ccc2c1 | inactive |
| CCC(C)CO (stereo not given) | inactive |
| COc1cc([C@@H]2c3cc4c(cc3[C@H](O)[C@H]3COC(=O)[C@H]23)OCO4)cc(OC)c1OC | inactive |
| c1ccncc1 | inactive |
| C[C@]12CC[C@H]3[C@@H](CCC4=CC(=O)CC[C@@]43C)[C@@H]1CC[C@@H]2C(=O)CO | inactive |
| COC(=O)Nc1nc2ccc(S(=O)c3ccccc3)cc2[nH]1 (stereo not given) | inactive |
| S=C(NC1CCCCC1)NC1CCCCC1 | inactive |
| c1cc(N(CC2CO2)CC2CO2)ccc1OCC1CO1 (stereo not given) | inactive |
| CCCCc1oc2ccccc2c1C(=O)c1cc(I)c(OCCN(CC)CC)c(I)c1 | inactive |
| O=C(COc1ccc(Cl)cc1)N1CCN(Cc2ccc3c(c2)OCO3)CC1 | inactive |
| CCCC(=O)O | inactive |
| O=C(/C=C/C=C/c1ccc2c(c1)OCO2)N1CCCCC1 | inactive |
| CC(C)OC(=O)C(C)(C)Oc1ccc(C(=O)c2ccc(Cl)cc2)cc1 | inactive |
| Clc1nc(Cl)c(Cl)c(Cl)c1Cl | inactive |
| Cc1cccc(C(=O)O)c1 | inactive |
| CC(=O)Oc1ccccc1C(=O)Nc1ncc([N+](=O)[O-])s1 | inactive |
| Cc1ncc[nH]1 | inactive |
